# Measurements published in PubChem BioAssay AID1376 (SRMLSC, 2008).
# Hit rate of the full screen: of about 220,000 compounds, about 530 (0.24%) were called active. For the sample, actives were picked, then their nearest neighbours and some compounds at random. Measured potencies and affinities stand elsewhere. Unmarked numbers belong to inactive results. No stated cut-off is given here; in the data, active means inhibition above about 13%; inconclusive means no clear call, values can overlap the other calls; inactive means below that.
# Biological target: Bifunctional protein GlmU (Mycobacterium tuberculosis (strain ATCC 25618 / H37Rv)) (UniProt P9WMN3)
# Sequence (P9WMN3 whole entry, looked up): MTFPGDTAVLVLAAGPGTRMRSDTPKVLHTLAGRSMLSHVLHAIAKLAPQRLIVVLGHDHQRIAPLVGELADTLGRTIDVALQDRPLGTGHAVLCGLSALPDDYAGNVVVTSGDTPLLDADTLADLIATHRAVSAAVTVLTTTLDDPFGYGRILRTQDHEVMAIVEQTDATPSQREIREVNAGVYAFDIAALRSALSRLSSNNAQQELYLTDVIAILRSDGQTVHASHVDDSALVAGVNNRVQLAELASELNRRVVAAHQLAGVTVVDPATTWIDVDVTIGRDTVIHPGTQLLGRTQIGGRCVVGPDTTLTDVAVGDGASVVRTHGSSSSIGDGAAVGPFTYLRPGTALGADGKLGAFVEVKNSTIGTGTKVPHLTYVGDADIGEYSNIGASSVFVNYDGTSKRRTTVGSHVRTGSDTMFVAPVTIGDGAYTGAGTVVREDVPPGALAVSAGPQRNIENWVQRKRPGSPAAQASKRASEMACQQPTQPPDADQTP
# Test: inhibition of mycobacterial GlmU enzyme – biochemical, glucosamine-1-phosphate acetyltransferase (AID 1376);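 further: 0% = complete reaction with vehicle and 100% = reaction without substrate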
# Conditions: M. tuberculosis GlmU acetyltransferase enzyme assay; hits give high values;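 tested at 30 µM in the primary screen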
row,SMILES,inhibition
1,CCOC(=O)C1Nc2ccc(C)cc2C2C=CCC12 (stereo unspecified),-1.77%
2,CCc1ccc(-n2c(SCC(=O)N3CCC(C(=O)O)CC3)nnc2-c2ccncc2)cc1,14.8% (active)
3,CCC(=O)NC1=C(Cl)C(=O)C(NC(=O)CC)=C(Cl)C1=O,15.5% (active)
4,CC(=O)c1c(C)[nH]c(C(=O)COC(=O)CCCOc2ccccc2)c1C,7.27%
5,CCN(CC)c1ccc(C=C2C(=O)OC3(CCCC3)OC2=O)cc1,-0.14%
6,O=C(O)c1ccc2c(c1)C1C=CCC1C(c1ccncc1)N2 (stereo unspecified),-9.79%
7,CCOC(=O)C1CCCN(CC(=O)Nc2c(F)c(F)c(F)c(F)c2F)C1 (stereo unspecified),0.78%
8,CC(C)C(NC(=O)C1CCC(C(C)(C)C)CC1)C(=O)NCc1cccnc1 (stereo unspecified),5%
9,COc1ccc(N(CC2CO2)S(=O)(=O)c2ccccc2)cc1 (stereo unspecified),3.63%
10,NC(=O)[C@@H]1CC2(CC(c3cccc(NC(=O)COc4ccc(Cl)cc4)c3)=NO2)CN1C(=O)COc1ccc(Cl)cc1 (stereo partly specified),3.68%
11,Cc1cc(C)c2c(=O)n(CC(=O)Nc3cccc(F)c3)sc2n1,9.3%
12,N#Cc1ccc2ccn(CC(=O)NC3CCCCCC3)c2c1,6.23%
13,CC(C)Oc1ccc(C(=O)Nc2ccc(N3CCCC3)cc2)cc1,2.23%
14,Cc1cc(C)cc(NC(=O)C2CCCC2)c1,9.85%
15,O=S(=O)(c1ccc(OCC(O)CN2CCN(c3ccc(F)cc3)CC2)cc1)N1CCOCC1 (stereo unspecified),3.7%
16,O=C1NC(=O)N(c2ccccc2)C(=O)/C1=C\c1ccc([N+](=O)[O-])o1,16.7%
17,CS(=O)(=O)N(Cc1ccco1)Cc1ccccc1Cl,1.25%
18,O=C1c2ccccc2C(=O)N1OCc1ccc(Cl)cc1,-2.04%
19,Cn1c(=O)c2c(ncn2CC(O)CNc2cccc(Cl)c2)n(C)c1=O (stereo unspecified),-0.25%
20,Nc1ccc(Nc2ccccc2)c(Cl)c1,3.28%
21,COc1ccc(C2C(C(C)=O)=C(O)C(=O)N2c2cccnc2)c(OC)c1 (stereo unspecified),12.9% (active)
22,O=C(Nc1cccnc1)c1cc2c(ccc3ccccc32)o1,7.23%
23,Oc1cccc2cc3cccc(O)c3c(O)c12,-0.27%
24,CC(C)(C)P(=O)(N1CCOCC1)N1CCOCC1,-0.04%

row,SMILES,inhibition
1,O=C(O)c1cc2sccc2s1,1.23%
2,COC(=O)CCCC1=CC2=C(c3ccccc3)C(=O)C(C)(OC(=O)C3CCCC3)C(=O)C2=CN1C1CC1 (stereo unspecified),1.9%
3,COc1cc(C(=O)Nn2c(O)c(C3=c4ccccc4=NC3=O)sc2=S)ccc1O,4.03%
4,COc1cc([N+](=O)[O-])ccc1NC(=O)Cc1ccc(F)cc1,4.76%
5,CC(C)(C)NC(=S)Nc1ccc(Nc2ccccc2)cc1,13.4% (active)
6,Cc1ccc(N2C(=O)C(Cc3ccc(O)cc3)NC2=S)cc1C (stereo unspecified),-4.47%
7,CC1=C(C#N)C(=O)NC(=O)/C1=C/c1ccc(-c2ccc(S(N)(=O)=O)cc2)o1,14.3% (active)
8,N#Cc1c2c(c(NCCCN3CCOCC3)n3c1nc1ccccc13)CCC2,13.8% (active)
9,CCn1c2ccccc2c2nc3cc(C(=O)O)ccc3nc21,1.61%
10,CCn1c(Cc2ccccc2)nnc1SCc1cccc(C(=O)O)c1,1.34%
11,O=C(CNc1cccc(C(F)(F)F)c1)N/N=C/c1cccc(Br)c1,-0.17%
12,O=C(NCc1ccccc1)c1c(O)c2cccc3c2n(c1=O)CCC3,-6.36%
13,CC1CCC/C(=N/Nc2nc3ccccc3s2)C1 (stereo unspecified),1.47%
14,CCOC(=O)c1cc2sccc2n1CC(=O)C(C)(C)C,-4.29%
15,Cc1ccsc1/C=N/NC(=S)NCc1ccccc1,0.62%
16,N#CCC(=O)N/N=C/c1cccc(Oc2ccccc2)c1,5.36%
17,C=CCNC(=O)C1CC1(c1ccccc1)c1ccccc1 (stereo unspecified),4.25%
18,CCN(c1ccc(NS(=O)(=O)c2cc(Cl)ccc2Cl)cc1)C(C)C,-7.63%
19,CC(C)(CN1CCN(c2ccccc2)CC1)NS(=O)(=O)c1ccccc1,-4.3%
20,CC(=O)c1cccc(NC(=O)C2CCCC2)c1,1.98%
21,CC(C)=C1C(=O)NN(c2cccc(Cl)c2)C1=O,3.03%
22,CCCSC1=N/C(=C\c2ccc([N+](=O)[O-])o2)C(=O)S1,21.6% (active)
23,CCOC(=O)c1[nH]c2cc(OC)c(OC)cc2c1NC(=O)c1ccc2c(c1)OCO2,17.8% (active)
24,COc1ccc2cc(-c3[nH]ncc3CN3CCCCO3)ccc2c1,-2.52%

row,SMILES,inhibition
1,CCc1cc2c(SCC(=O)c3ccccc3)ncnc2s1,-3.16%
2,COc1ccc2nc(NS(=O)(=O)c3ccc(NC(C)=O)cc3)sc2c1,4.76%
3,Cc1ccnc(SCc2cn3c(C)cc(C)nc3n2)n1,-0.65%
4,CC(c1ccccc1)N1CC(C(=O)N2CCN(c3ccccc3)CC2)CC1=O (stereo unspecified),-1.56%
5,NC(=S)n1[nH]c(-c2ccc([N+](=O)[O-])cc2)c(N=Nc2ccccc2[N+](=O)[O-])c1=O,-2.18%
6,O=C(O)c1cccc(Cn2c(Cl)c(/C=N/NC(=O)c3ccccc3)sc2=O)c1,1.79%
7,CC(=O)c1ccc(NC(=O)c2ccc3nc(-c4ccco4)c(-c4ccco4)nc3c2)cc1,14.4% (active)
8,C=CCn1c(-c2c(C)nc3cc(C)ccn23)n[nH]c1=S,0.98%
9,COc1cccc(/C=N\n2c(C)nnc2C)c1OC,8.8%
10,O=C(CSc1nnc(-c2ccc(OC(F)F)cc2)o1)NCc1cccs1,-1.34%
11,CCCCCCOC(=O)CCc1c(C)nc(N)[nH]c1=O,1.43%
12,Cc1cccc(-c2c3c(=O)n(C)c(=O)n(C)c3c3cccnn23)c1,-0.55%
13,Cc1cc(NC(=O)CSc2nc(-c3ccccc3)c(C#N)c(=O)[nH]2)no1,8.24%
14,CC(/C=C1\SC(=S)N(NS(=O)(=O)c2ccccc2)C1=O)=C\c1ccccc1,5.96%
15,COc1cc2cccc(OC)c(=O)c2c(O)c1OC,-3.83%
16,COc1ccc(NC(=O)CNc2cccc(C#N)c2)cc1Cl,0.65%
17,COCc1cc(C)nc(SCC(=O)Nc2cccc(C)c2C)c1C#N,3.01%
18,CCC(=O)NC1CCN(C(=S)NC)CC1,-4.03%
19,CC(C)(O)C#Cc1ccc(CN2CCN(Cc3ccccc3)C(CCO)C2)s1 (stereo unspecified),3.34%
20,COCCNC(=O)COC(=O)c1[nH]c(C)c(C(C)=O)c1C,-0.47%
21,CCCNC(=S)Nc1ccc(CC(=O)OC)cc1,-4.55%
22,Cc1ccc(NC(=O)CCC(=O)OC(C(=O)c2ccc(C)c(C)c2)c2ccccc2)c(C)c1 (stereo unspecified),1.52%
23,O=C(NC1CC1)C1Nc2ccc(OC(F)(F)F)cc2C2C=CCC12 (stereo unspecified),-0.17%
24,O=C(O)C1Nc2ccc(OC(F)(F)F)cc2C2C=CCC12 (stereo unspecified),13.1% (active)

row,SMILES,inhibition
1,CCOc1ccccc1-c1c2cc(O)c(=O)cc-2oc2cc(O)c(O)cc12,-3.1%
2,O=c1[nH]c(=O)n(-c2cccc3ccccc23)c(O)c1/C=N/N1CCCCC1c1cccnc1 (stereo unspecified),-5.46%
3,CCOc1ccc(NC(=O)C2=C(C)C(=O)OC23CCC(C)CC3)cc1 (stereo unspecified),3.82%
4,O=C1CCC(=O)N1CNc1ccc(Oc2ccccc2)cc1,4.2%
5,CC1CCc2ccc(F)cc2N1S(=O)(=O)c1cccs1 (stereo unspecified),3.23%
6,NC(=O)CSc1nnc(Cn2cnc3ccccc32)o1,-3.79%
7,CCCN1C(=O)c2cc(C(=O)Nc3ccc(OC)cc3OC)ccc2C1Nc1ccc(OC)cc1OC (stereo unspecified),-6.94%
8,Cc1cccc(-n2ncc3c(N(CCO)CCO)ncnc32)c1,2.36%
9,Cc1cccc(NC(=S)NNC(=O)c2csc3c2CCCC3)c1,13% (active)
10,COc1ccc(C(=O)Cc2ccc(OC)c(OC)c2)c(OC)c1,14.1% (active)
11,O=C1CSC(=S)N1/N=C/c1ccc(Cl)c([N+](=O)[O-])c1,4.42%
12,O=C1OCc2cccc([N+](=O)[O-])c21,7.84%
13,CN(Cc1ccco1)C(=O)c1c[nH]c2ccc(S(=O)(=O)Nc3ccc4c(c3)OCCO4)cc2c1=O,3.32%
14,CCOC(=O)c1ccc(NC2c3ccccc3C(=O)N2c2cccnc2)cc1 (stereo unspecified),1.04%
15,CC1CN(c2ccc([N+](=O)[O-])c(NCCOc3ccccc3)c2)CCN1 (stereo unspecified),1.45%
16,O=C(O)[C@@H](O)[C@H](O)C(=O)O,2.76%
17,O=C1N=C(N2CCOCC2)S/C1=C\c1ccc(-c2ccccc2Cl)o1,2.7%
18,COc1ccc(F)cc1S(=O)(=O)Nc1ccc2c(c1)OCO2,14.9% (active)
19,CC(C)(CNc1ccc([N+](=O)[O-])cc1Cl)CNS(C)(=O)=O,-2.7%
20,CCOc1ccc(CNC(=O)CCS(=O)(=O)Cc2ccc(C)cc2)cc1OC,2.73%
21,O=[N+]([O-])c1ccc2c(c1)C(N1CCOCC1)/C(=C/COc1ccc(Cl)cc1Cl)O2 (stereo unspecified),-0.92%
22,Cc1c(Br)c(=O)oc2c(C)c(O)ccc12,-1.97%
23,COc1ccc(C(=O)N2CCCC(c3nc(-c4cccs4)no3)C2)cc1OC (stereo unspecified),13.1% (active)
24,Nc1nonc1C(=O)N/N=C/c1ccc(-c2cccc([N+](=O)[O-])c2)o1,1.58%
